Hit rate of the full screen: of about 310,000 compounds, about 14,000 (4.5%) showed an effect of 50% or more. The effect is printed as a negative number. This excerpt belongs to a sample that is enriched for strong results.
Molecular target: human ether-à-go-go-related gene (hERG) potassium channel (human, UniProt Q12809)
Assay: primary screen, population patch clamp on CHO cells stably expressing hERG; higher = less effect of the substance
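Also: peak tail current of the secondary pulse compared with the same well before compound.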

Chain of human ether-à-go-go-related gene (hERG) potassium channel (Q12809 whole entry, looked up): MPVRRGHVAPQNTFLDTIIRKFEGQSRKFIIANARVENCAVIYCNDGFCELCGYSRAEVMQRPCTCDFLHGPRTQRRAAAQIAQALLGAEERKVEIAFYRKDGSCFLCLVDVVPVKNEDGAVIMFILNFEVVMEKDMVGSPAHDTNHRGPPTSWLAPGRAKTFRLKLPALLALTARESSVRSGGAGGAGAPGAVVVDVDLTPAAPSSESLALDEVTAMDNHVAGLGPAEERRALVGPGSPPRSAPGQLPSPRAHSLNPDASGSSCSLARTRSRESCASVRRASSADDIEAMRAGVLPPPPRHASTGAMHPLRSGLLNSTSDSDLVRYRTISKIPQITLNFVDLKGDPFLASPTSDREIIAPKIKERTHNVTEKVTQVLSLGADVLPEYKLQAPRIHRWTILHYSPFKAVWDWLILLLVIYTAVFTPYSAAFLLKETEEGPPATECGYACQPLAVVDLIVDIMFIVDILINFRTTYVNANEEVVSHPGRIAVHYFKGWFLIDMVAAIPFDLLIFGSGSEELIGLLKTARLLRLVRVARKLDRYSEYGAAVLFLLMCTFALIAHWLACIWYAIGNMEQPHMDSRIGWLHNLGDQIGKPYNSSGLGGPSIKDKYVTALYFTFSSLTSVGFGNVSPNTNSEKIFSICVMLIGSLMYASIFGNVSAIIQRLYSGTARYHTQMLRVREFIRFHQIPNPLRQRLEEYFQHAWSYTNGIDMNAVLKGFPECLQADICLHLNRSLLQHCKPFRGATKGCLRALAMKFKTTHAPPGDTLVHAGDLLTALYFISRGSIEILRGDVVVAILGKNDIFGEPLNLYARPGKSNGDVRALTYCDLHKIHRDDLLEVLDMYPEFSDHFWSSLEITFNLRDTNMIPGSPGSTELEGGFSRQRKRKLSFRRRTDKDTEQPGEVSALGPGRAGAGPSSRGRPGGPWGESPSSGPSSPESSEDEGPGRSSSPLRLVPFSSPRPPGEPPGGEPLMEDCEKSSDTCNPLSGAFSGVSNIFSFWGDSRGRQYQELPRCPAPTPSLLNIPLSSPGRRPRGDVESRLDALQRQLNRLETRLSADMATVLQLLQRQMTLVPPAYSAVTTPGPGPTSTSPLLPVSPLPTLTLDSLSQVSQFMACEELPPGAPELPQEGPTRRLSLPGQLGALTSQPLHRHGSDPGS

SMILES | hERG current change (%, negative = inhibition) at 10uM [%]
O=C(C1CC1)N1CCC(c2nc(-c3ccc(S(=O)(=O)N4CCCC4)cc3)no2)CC1 | -13
CCCNC(=O)CS(=O)(=O)Cc1nc(-c2ccccc2C)oc1C | 3.88
O=C(Nc1ccccc1C(=O)N1CCCC1)c1cccc(S(=O)(=O)N2CCCCC2)c1 | -12.1
CCn1c(CNC(=O)COc2c(C)cccc2C)nnc1SCC(=O)Nc1nccs1 | -51.8
Cc1ccc(N2CCN(C(=O)C3CCCN(c4ncnc5c4nc4n5CCCCC4)C3)CC2)c(C)c1 (centres unmarked) | -7.35
CCOc1ccc(NC(=O)CN2CCN(CC(=O)Nc3ccccc3OC)CC2)cc1 | -74.1
O=C1CC2(CCN(C(=O)c3ccccc3Cl)CC2)Oc2ccccc21 | -72.7
O=C(Cc1noc2ccccc12)NNC(=S)Nc1ccc(Cl)cc1 | 16.5
CCN(CC)CCCOC(=O)C(OC(C)C)(c1ccccc1)c1ccccc1.Cl | -31.9
CC(=O)Nc1sc(C)c(C)c1C(=O)OCC(=O)N(CC(C)C)c1c(N)n(Cc2ccccc2)c(=O)[nH]c1=O | -1.37
Cc1ccc2nc3c(cc(C(=O)NC4CCCC4)c(=N)n3CCCn3ccnc3)c(=O)n2c1 | -58.6
CC(C)c1ccc(Oc2cccc(C(=O)/C(C#N)=C/N(C)C)c2)cc1 | -14.6
O=C(Cn1cc[n+](CC(=O)c2ccc(Cl)cc2Cl)c1)c1ccc(Cl)cc1Cl.[Br-] | -61.5
CC(C)C(C(=O)O)N1C(=O)/C(=C/c2cccn2C)SC1=S (centres unmarked) | -0.129
Cc1ccc(N(CC(=O)NC2CCCC2)C(=O)CCCC(=O)Nc2ccccn2)cc1C | 2.86
O=S(=O)(Nc1ccc(Cc2ccncc2)cc1)c1ccc(Cl)cc1 | 12.4
Cc1ccc(CNS(=O)(=O)c2c(N)n(C)c(=O)n(C)c2=O)cc1 | 8.77
O=C(c1ccco1)N1CCN(C(=O)c2cn(-c3ccccc3)nc2-c2ccccc2)CC1 | -86.5
CCn1c(C)cc(C(=O)CSc2nnnn2C2CCCC2)c1C | -53.5
CC(NC(=O)c1ccc(Cl)c(S(=O)(=O)N2CCCCCC2)c1)c1cccnc1 (centres unmarked) | -52.3
CCOC(=O)C1(Cc2ccc(Cl)cc2)CCN(C(=O)c2sc(C)nc2C)CC1 | -52.9
CCOC(=O)CNc1nc(Cl)nc(Nc2ccc(OC)cc2OC)n1 | 19.2

SMILES | hERG current change (%, negative = inhibition) at 10uM [%]
C[C@H]1CC[C@H]2C(=O)N3[C@H](c4cccc(N5CCCC5=O)c4)[C@@H](C)CC[C@H]3C(=O)N2[C@@H]1c1cccc(N2CCCC2=O)c1 | -56.3
COc1ccc(NC(=S)N2CCN(C(=O)C3CCCO3)CC2)cc1 (centres unmarked) | 11.8
O=C(CN1CCN(S(=O)(=O)N2CCCCC2)CC1)Nc1ccc(Cl)c(Cl)c1 | -28.2
Cc1noc(C)c1COc1ccc(C(=O)OCc2nnc(-c3ccc(Cl)cc3)o2)cc1 | 10.1
COc1ccc(-n2ccnc2CN2CCN(C3CCCC3)C(CCO)C2)cc1 (centres unmarked) | -29.1
Cl.O=C(CN1CCN(C(=O)c2cccc(F)c2)CC1)NC1CCCCC1 | 2.39
Cn1nc(-c2ccc(Cl)cc2)c2cc(C(=O)N3CCN(C(=O)c4ccco4)CC3)sc21 | -20.7
O=C(c1ccc(OC2CCN(Cc3ccccn3)CC2)cc1)N1CCCCCC1 | -14.9
Cc1ccc(NS(=O)(=O)c2cccc(C(=O)NCC(c3ccc(F)cc3)N3CCOCC3)c2)cc1 (centres unmarked) | -16.8
O=S(=O)(c1cccc2nonc12)N1CCN(c2cccc(Cl)c2)CC1 | -4
CN(C)c1ccc(C(c2ccc(N(C)C)cc2)c2ccc([N+](=O)[O-])cc2)cc1 | 3.74
Cc1ccc(Nc2nc(N)nc(CSc3nnnn3-c3ccccc3)n2)cc1 | 4.49
CN1CCC(=O)N([C@H](CC#N)c2ccccc2)CC1 | 16.2
CCOC(=O)c1c(-c2ccccc2)csc1NC(=S)NC | -3.27
N#Cc1ccc(-n2c(-c3ccccc3)nnc2-c2ccccc2)cc1C#N | -15.5
CCOC(=O)CC1C(=O)NCCN1C(=O)c1c(F)cccc1F (centres unmarked) | 16.1
CN1CCC(NC(=O)NC2CCCCC2)CC1 | 11.9
O=C(O)CNC(=O)/C(=C\c1cccc([N+](=O)[O-])c1)NC(=O)c1ccco1 | 15.7
CCOC(=O)C1=C(COC(=O)COc2ccc(C(=O)CC)cc2)NC(=O)NC1C (centres unmarked) | -25.5
Cc1ccc(S(=O)(=O)N(CC(=O)NCc2cccnc2)C2CCCCC2)cc1 | -63.3
O=C(Cn1ncc2c(=O)oc3ccccc3c21)N1CCC(N2CCCCC2)CC1 | -5
CC1(C)CC(=O)C=C(C(=O)NC2CCCc3c2cnn3-c2cc(F)cc(F)c2)O1 (centres unmarked) | -2.03

Source: PMC4336329 (PLoS ONE, 2015)
